Screening data deposited in PubChem BioAssay by National Center for Advancing Translational Sciences (NCATS).
Many of the other results were omitted from the sample, so hits are more common in it than they were.
CHX counter – Cycloheximide Counterscreen for Small Molecule Inhibitors of Shiga Toxin; cell reporter, cycloheximide protein synthesis inhibition counterscreen; 300,000 compounds, 12% hits; max response, %; AID 2314, 2010; in the data active = max response mostly above about 13%, no sharp cut-off; inactive = mostly below about 14%; note: read at 38.3 µM for the half of the compounds with a filed dose
Shiga toxin inh – A qHTS for Small Molecule Inhibitors of Shiga Toxin; Vero cells, Shiga toxin protein synthesis inhibition reporter; inhibition, % at 38.7 µM; 290,000 compounds, 9.2% hits; in the data active = inhibition mostly above about 28%, no sharp cut-off; inactive = mostly below about 43%
SARS PLpro yeast – qHTS of Yeast-based Assay for SARS-CoV PLP. S. cerevisiae expressing SARS-CoV PLpro, growth rescue. Potency, µM (titrated, usually from 32.9 µM), most hits filed as activators. 330,000 compounds, 0.19% hits. AID 485353, 2010; calls by dose curve; note: nearly all actives have a fitted effect of over 55% in size
AMA1-RON2 inh – qHTS for Inhibitors of AMA1-RON; Towards Development of Antimalarial Drug Lead: Primary Screen. Potency, µM (highest dose often 58.2 µM), actives largely listed as inhibitors. Plasmodium falciparum AMA1 (3D7) - RON2 peptide interaction. AID 720542, 2013. AlphaScreen AMA1-biotinylated RON2 peptide binding. 360,000 compounds, 0.2% hits; note: nearly all actives have a fitted effect of over 45% in size
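AMA1 (3D7) with his tag at 25 nM final met compounds first, then biotinylated RON2 peptide at 25 nM; detection used donor plus acceptor beads, 10 µg/mL apiece, read by AlphaScreen after 30 min at room temperature.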
AmpC no deterg – qHTS Inhibitors of AmpC Beta-Lactamase (assay without detergent); AmpC nitrocefin hydrolysis, absorbance 480 nm, 0.0001% Triton; AID 485341, 2010; 330,000 compounds, 0.52% hits; Potency, µM (titrated, usually from 57.1 µM), most hits filed as inhibitors; P00811; note: nearly all actives have a fitted effect of over 20% in size
Target sequence (P00811 whole entry, looked up): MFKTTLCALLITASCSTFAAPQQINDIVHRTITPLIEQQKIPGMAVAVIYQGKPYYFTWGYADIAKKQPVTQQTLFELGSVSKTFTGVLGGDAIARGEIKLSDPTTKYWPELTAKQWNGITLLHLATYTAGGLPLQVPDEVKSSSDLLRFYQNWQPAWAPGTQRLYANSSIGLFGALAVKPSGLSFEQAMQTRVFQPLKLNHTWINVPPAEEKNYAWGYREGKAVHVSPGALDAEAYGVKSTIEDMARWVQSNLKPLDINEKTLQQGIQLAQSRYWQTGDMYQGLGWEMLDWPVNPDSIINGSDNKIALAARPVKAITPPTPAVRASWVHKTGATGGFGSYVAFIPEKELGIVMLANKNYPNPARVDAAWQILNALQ
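AmpC (5.3 nM in the dispensed reagent) in 20 mM phosphate pH 7.0 with 0.01% (detergent screen) or 0.0001% Triton X-100 was preincubated with compounds for 15 min at room temperature. Nitrocefin was then added from an 800 uM solution, and hydrolysis was followed at 480 nm.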
AmpC detergent – qHTS Inhibitors of AmpC Beta-Lactamase (assay with detergent) | AmpC hydrolysis of nitrocefin, absorbance 480 nm, 0.01% Triton | AID 485294, 2010 | P00811 | Potency, µM (top dose mostly 114 µM), actives largely listed as inhibitors | 370,000 compounds, 0.041% hits; note: nearly all actives have a fitted effect of over 25% in size
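20 mM phosphate pH 7.0 + 0.01% (detergent screen) or 0.0001% Triton X-100; 5.3 nM AmpC reagent; cpd preinc 15 min RT; nitrocefin (800 uM stock) to start; A480 q20 s × 4 min; Activity was normalised to no-enzyme and no-compound control wells.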
A number is an active result; 0 = inactive; ? = inconclusive; - = no result shown; [ ] = remark or other dose. Unless noted, calls come from the whole dose curve; as a rule, active = well fitted curve in the direction sought with a large enough effect; inconclusive = small, poorly fitted or top-dose-only effect, or another doubt; inactive = no such curve, though single readings can be large; an effect the other way counts as inactive or inconclusive.

SMILES | CHX counter | Shiga toxin inh | SARS PLpro yeast | AMA1-RON2 inh | AmpC no deterg | AmpC detergent
CCc1cc2c(=O)c(-c3ccc4c(c3)OCCO4)coc2cc1OS(C)(=O)=O | 42 | 79 | 0 | 0 | 0 | 0
CCc1noc(C)c1C(=O)N1CCCC1 | 0 | 0 | 0 | 0 | 0 | 0
CC1CCc2c(sc3nnn(Cc4ccccc4)c(=O)c23)C1 (stereo not given) | - | - | - | - | - | 0
CN1C(=O)C(Cc2c[nH]c3ccccc23)NC1=S (stereo not given) | 30 | 47 | - | - | - | -
COc1ccc(Nc2ccc(Cl)nn2)cc1 | 15 | 0 | 0 | 0 | 0 | 0
c1ccc(Nc2nc(-c3ccccn3)cs2)cc1 | 41 | 108 | - | 0 | - | 0
O=C(NCCOc1ccccc1F)c1cc(F)c(F)cc1Cl | 36 | 86 | 0 | 0 | 0 | ?
Cc1ccc(-c2cc(NC(=O)CCl)n(-c3ccccc3)n2)cc1 | 53 | 0 | 0 | 0 | 0 | 0
Cc1ccccc1-n1cnc2cc(NCc3cccs3)ccc21 | 0 | 0 | ? | ? | 0 | 0
CN(C)c1ccc(/C=C/c2cc[n+]([O-])cc2)cc1 | 42 | 172 | 0 | - | 0 | 0
CC(C)COc1cccc(C(=O)Nc2ccc(CN3CCOCC3)cc2)c1 | 0 | 0 | 0 | 0 | 0 | 0
Cc1ccc(NC(=O)c2cc3ccccc3oc2=N)cc1 | 77.4 | 147.1 | 0 | 0 | 0 | 0
O=[N+]([O-])c1cccc(-c2nc3ccc([N+](=O)[O-])cc3[nH]2)c1 | 0 | 0 | 0 | 0 | 0 | 0
CCC(C)NC(=O)c1cc(CC(C)C)on1 (stereo not given) | 49.1 | 59.3 | 0 | 0 | 0 | 0
Cc1cccc(NC(=O)c2cc(=O)c3ccccc3o2)c1 | 24 | 0 | 0 | 0 | 0 | 0
CS(=O)(=O)N(CC(=O)Nc1ccc(CC#N)cc1)c1ccc(C23CC4CC(CC(C4)C2)C3)cc1 | 22 | 77 | 0 | 0 | 0 | ?
O=C(NNC(=S)Nc1ccc(Cl)c(Cl)c1)c1ccccn1 | 36.5 | 87.3 | 0 | 0 | 0 | 0
CCc1ccc(NC(=O)c2ccc3ncsc3c2)cc1 | 44.0 | 67.6 | 0 | - | 0 | 0
CC(=O)Nc1cccc(C(=O)Nc2cccc(S(=O)(=O)NCc3ccco3)c2)c1 | - | - | 0 | 0 | 0 | 0
Cc1ccc(/C(O)=C2/C(=O)C(=O)N(c3ccccn3)C2c2ccc(F)cc2)cc1 (stereo not given) | 19 | 0 | 0 | ? | 0 | 0
Cc1ccc2nc(Cl)c3cc(C(=O)NC4CCC(C)CC4)sc3c2c1 (stereo not given) | - | - | - | - | - | 0
CC(C)(C)c1ccccc1N=Cc1ccc2ccccc2n1 | 0 | 0 | 0 | 0 | 0 | 0
Cc1ccc(NC(=O)c2ccc(OC(=O)C(C)Oc3ccc(Cl)cc3C)cc2)cc1 (stereo not given) | 43.2 | 60.8 | 0 | 0[11.6 µM] | 0 | 0
Cc1ccc(OCCNC(=O)c2ccccc2OCc2c(C)noc2C)cc1 | - | - | 0 | 0 | 0 | 0
Oc1ccc(Nc2nc(-c3ccccc3)nc3ccccc23)cc1 | 0 | 0 | 0 | 0 | 18µM | 0
SMILES | CHX counter | Shiga toxin inh | SARS PLpro yeast | AMA1-RON2 inh | AmpC no deterg | AmpC detergent
C[C@@H]1CN([C@@H](C)CO)C(=O)CCCn2nncc2CO[C@H]1CN(C)C(=O)c1cc(-c2ccccc2)on1 | - | - | - | 0 | - | -
CC/C(=N\NC(=O)c1ccccc1)c1c(O)n(Cc2ccccc2)c(=O)[nH]c1=O | 57 | 54 | 0 | 0 | 0 | 0
CCOC(=O)N1CCC(Nc2nc3ccccc3nc2NS(=O)(=O)c2ccc(Cl)cc2)CC1 | 30 | 96 | 0 | 0 | 0 | 0
CC1(C)CC(=O)c2sc(NC(=O)c3ccc4ncsc4c3)nc2C1 | 23.9 | 62.2 | 0 | 0 | 0 | ?
c1ccc(COc2ccc(OCCCCN3CCCCC3)cc2)cc1 | 55 | 70 | 0 | 0 | 0 | 0
O=C1NC(=S)NC(=O)C1=Cc1ccc(OCc2ccccc2)cc1 | - | - | - | 0 | - | -
Cn1c(SCC(=O)c2ccccc2)nnc1-c1cccs1 | 25 | 86 | 0 | 0 | 0 | ?
COc1cc(C(=O)N/N=C/c2sccc2C)cc(OC)c1OC | 0 | 0 | 0 | 0 | 0 | 0
